In PubChem BioAssay (NCATS) one finds Potency and activity change, negative = inhibition data, which are given here for 39 molecules.

Records with an inconclusive call do not appear. The source made the active and inactive calls. Calls follow the shape of the full dose curve.
Potency is read from the fitted curve at half-maximal effect.

The target in the assay is Cytochrome P450 1A2 (Homo sapiens) (UniProt P05177). The assay is described as follows: p450-cyp1a2 (AID 410).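 As to activity change, negative = inhibition: -100% = full effect of reference inhibitor.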 The settings on record: recombinant CYP1A2, luciferin-ME demethylation, luminescence; series mostly up to 11.4 µM. A digest of the protocol: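 O-Demethylation of luciferin 6' methyl ether by human CYP1A2 is monitored as luciferase luminescence. Substrate sits at Km (100uM); enzyme is 20nM. Values are scaled to 57 uM furafylline as maximal inhibition.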
Cytochrome P450 1A2 (Homo sapiens), sequence (P05177 whole entry, looked up): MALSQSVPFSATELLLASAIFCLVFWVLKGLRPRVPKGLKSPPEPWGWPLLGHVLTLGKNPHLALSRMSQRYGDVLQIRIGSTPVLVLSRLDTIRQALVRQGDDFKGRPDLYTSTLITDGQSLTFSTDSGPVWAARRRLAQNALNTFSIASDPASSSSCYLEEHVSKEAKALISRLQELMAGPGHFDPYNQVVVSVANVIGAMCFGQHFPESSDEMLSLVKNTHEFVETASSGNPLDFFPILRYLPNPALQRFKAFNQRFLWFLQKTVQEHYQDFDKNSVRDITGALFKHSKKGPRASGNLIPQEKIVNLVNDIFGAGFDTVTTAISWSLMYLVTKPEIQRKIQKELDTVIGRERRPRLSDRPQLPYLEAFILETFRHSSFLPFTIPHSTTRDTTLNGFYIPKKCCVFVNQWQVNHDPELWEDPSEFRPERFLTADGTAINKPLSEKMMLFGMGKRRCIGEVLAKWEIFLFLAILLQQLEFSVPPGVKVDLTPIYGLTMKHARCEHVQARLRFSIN
As for `C[C@H](Br)C(=O)c1ccc2cc(Br)c3ccccc3c2c1`, the Potency is 158 nM (active). In the case of `COc1ccc(C(=O)N2CCC3(CCCN(C(=O)Nc4cccc(F)c4)C3)CC2)cc1`, the Potency is 20000 nM (active). Consider `Cc1cc(C)c2c(SCc3ccc(Cl)cc3Cl)nc(N)nc2n1`, for which the Potency was 3160 nM (active). For the molecule `CC(=O)Nc1nc(NC(C)=O)c2[nH]c(CO)nc2n1`, the Potency result is “inactive”. For the molecule `Clc1ccc(CN2CCCN(Cc3ccc(Cl)cc3)C2c2cc3ccccc3c3ccccc23)cc1`, the Potency was 794 nM (active). As for `COc1cc(-c2[o+]c3cc(O)cc(O)c3cc2O)cc(O)c1O`, the activity change, negative = inhibition was -19.9% [at 2.29 µM] (inactive). Still for that read-out and setting: next, `O=C(O)[C@@H](O)[C@@H](O)[C@H](O)[C@H](O)CO`: -5.5% [at 2.29 µM] (inactive).

Consider `Nc1nc2c(ncn2[C@@H]2C=C[C@@H](CO)C2)c(=O)[nH]1`, for which the Potency result is “inactive”. Turning to `Cn1c(=S)c2[nH]c(SCCN3CCCC3)nc2n(C)c1=O`, the activity change, negative = inhibition is -29.7% [at 2.29 µM] (inactive). Turning to `C/C(CC/C(C)=N/O)=N/O`, the activity change, negative = inhibition is -12.6% [at 2.29 µM] (inactive). Take `Oc1ccc(Cn2c(-c3ccc(O)cc3)nc3ccccc32)cc1`: the Potency entry was “inactive”.

As to `NCCNCC1CCNCC1`, the activity change, negative = inhibition is -3.6% [at 2.29 µM] (inactive). For the molecule `CO[C@@H]1/C=C\O[C@]2(C)Oc3c(C)c(O)c4c(O)c(cc(O)c4c3C2=O)NC(=O)/C(C)=C\C=C/[C@H](C)[C@@H](O)[C@H](C)[C@H](O)[C@H](C)[C@H](OC(C)=O)[C@@H]1C`, the Potency result was “inactive”.

For `O=S(=O)(O)c1cc(N=Nc2cccc3ccccc23)c(O)c2ncccc12`, the Potency was 631 nM (active). As for `N#[N+]c1ccc(Nc2ccccc2)cc1`, the Potency entry was “inactive”.

Turning to `COC(=O)N1CCC2(CCCN(Cc3cc(C(F)(F)F)cc(C(F)(F)F)c3)C2)CC1`, the Potency entry was “inactive”. Turning to `CC(C)(N)CO[C@H]1C[C@H]2CC[C@@]1(C)C2(C)C`, the Potency result is “inactive”.

As to `CC(=O)N[C@@H]1CONC1=O`, the Potency entry is “inactive”. Consider `CC1=NN(c2ccc(S(=O)(=O)O)cc2)C(=O)/C1=C\c1ccc(Cl)cc1`, for which the activity change, negative = inhibition is -8.9% [at 2.29 µM] (inactive). The same measure, in the same setting: next, `O=C1C(=O)c2ccccc2C(O)=C1C(CCc1ccccc1)C1=C(O)c2ccccc2C(=O)C1=O`: -21.3% [at 2.29 µM] (inactive); `C[N+](C)(N)Cc1csc(-c2ccc(Cl)cc2)n1`: -4.2% [at 2.29 µM] (inactive). With `CC1=NCC[N@@+]1(CCc1ccccc1)Cc1ccccc1`, the Potency result was “inactive”. Take `CN(CC(=O)O)Cc1c(O)c(Cl)cc(Cl)c1Cl`: the activity change, negative = inhibition was -1% [at 2.29 µM] (inactive). Consider `O=C(O)CS(=O)c1ccc2c3c(cccc13)C(=O)c1ccccc1-2` (centres undefined), for which the Potency was 63.1 nM (active). In the case of `O[C@@H](COc1ccc(Cl)cc1Cl)CN1CCCC1`, the Potency is 5010 nM (active). For the molecule `O=S(=O)(c1ccccc1)N1CCC[C@@]2(CCN(Cc3ccccc3)C2)C1`, the Potency is 20000 nM (active).

In the case of `c1ccc([C@H](c2cccc3c2ccc2ccccc23)[C@H](c2ccccc2)c2cccc3c2ccc2ccccc23)cc1`, the Potency result is “inactive”. As to `O=C(O)CCc1c2ccc(=O)c(O)c-2oc2c(O)c(O)ccc12`, the activity change, negative = inhibition was -4% [at 2.29 µM] (inactive). For `O=C(O)C1(Nc2ccc(Cl)cc2)CCCC1`, the Potency entry is “inactive”. On the same count and under the same terms, under `O=c1cc(CF)[nH]c(=S)[nH]1` stands “inactive”; under `C[C@@]12CCC(=O)C=C1CC[C@H]1[C@@H]2[C@@H](O)C[C@]2(C)[C@@H]1CC[C@@]2(O)C(=O)CO`, “inactive”. On to `O=C(N/N=C\c1ccc2c(c1)CCC2)c1ccccc1O`, for which the Potency was 2000 nM (active). `N[C@@](CCc1ccccc1)(C(=O)O)c1ccccc1`: the Potency result is “inactive”. `CC1CCC(O)([C@](C)(C(=O)O)c2ccccc2)CC1` (some centres undefined): the Potency entry is “inactive”.

Consider `C[C@H]1C[C@H]2[C@H]3CCC4=CC(=O)C=C[C@@]4(C)[C@]3(F)[C@H](O)C[C@]2(C)[C@@]1(O)C(=O)COP(=O)(O)O`, for which the Potency result was “inactive”. With `O=C1Nc2ccccc2C1=Nc1ccc(S(=O)(=O)Nc2nccs2)cc1`, the Potency result is “inactive”. Consider `N[C@@H](Cc1ccccc1)C(=O)O`, for which the Potency result is “inactive”.

For the molecule `C[C@]12CC[C@H]3c4ccc(O)cc4CC[C@@H]3[C@H]1CC[C@@H]2OP(=O)(O)O`, the activity change, negative = inhibition was -11.2% [at 2.29 µM] (inactive). Turning to `O=[N+]([O-])c1ccc(Cl)c(CNc2ncnc3c2ncn3[C@@H]2CCCCO2)c1`, the Potency is 5010 nM (active).
